{"source": "PubChem BioAssay", "note": "Several values for one entry are separate records, joined by “and”; a condition that tells them apart may be missing. Identical values can stand only once. Activity calls are given as the source filed them.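 How the source made its calls: active means mean z-score across replicates of 1.96 or higher in either the MELAS or the Rieske mutant cell line; inactive means the rest.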 Further: test concentration not given here.", "data": [{"assay": "viability loss with induced miR-34 in A549 – imaging, A549 dox-inducible miR-34, nuclei and caspase counts, primary screen (AID 1347080)", "details": "A549 miR-34 inducible, Hoechst nuclei count, 48 h; measured here: total cells without miR-34 induction", "values": [{"smiles": "Cc1cc2c(OCC(CNC(C)(C)C)OC(=O)c3ccccc3)cccc2[nH]1", "note": "(centres undefined)", "cell count": 11000}, {"smiles": "CC(CNC1CCCCC1)OC(=O)c1ccccc1", "note": "(centres undefined)", "cell count": 9670}, {"smiles": "C[C@]12CC[C@H]3[C@@H](CCC4=CC(=O)CC[C@@]43C)[C@@H]1CC[C@@H]2C(=O)CO", "cell count": 9530}, {"smiles": "CCc1cccc(CC)c1NC(=O)CN(CC(=O)O)CC(=O)O", "cell count": 10400}, {"smiles": "CCC(=O)c1ccc(O)cc1", "cell count": 8840}, {"smiles": "FCOC(C(F)(F)F)C(F)(F)F", "cell count": 9480}, {"smiles": "COc1ccccc1Oc1c(NS(=O)(=O)c2ccc(C(C)(C)C)cc2)nc(-c2ncccn2)nc1OCCO", "cell count": "8980 and 9000 and 10700"}, {"smiles": "CCC(C)(CN(C)C)OC(=O)c1ccccc1", "note": "(centres undefined)", "cell count": 9000}, {"smiles": "OC[C@@H](O)[C@@H](O[C@@H]1O[C@H](CO)[C@H](O)[C@H](O)[C@H]1O)[C@H](O)[C@@H](O)CO", "cell count": 9370}, {"smiles": "CC1(C)CC1C(=O)NC(=CCCCCSCC(N)C(=O)O)C(=O)O", "note": "(centres undefined)", "cell count": 10500}, {"smiles": "C/C(=C(\\CCOP(=O)(O)O)SC(=O)c1ccccc1)N(C=O)Cc1cnc(C)nc1N", "cell count": 9750}, {"smiles": "CC[N+](C)(CC)CCOC(=O)C1c2ccccc2Oc2ccccc21", "cell count": 9380}, {"smiles": "CN1CCN(CCCN2c3ccccc3Sc3ccc(S(=O)(=O)N(C)C)cc32)CC1", "cell count": 8500}, {"smiles": "O=C(O)CCc1nc2ccccc2[nH]1", "cell count": 9340}, {"smiles": "OC(CCCN1CCCCC1)(c1ccccc1)c1ccccc1", "cell count": "9660 and 8950"}, {"smiles": "NS(=O)(=O)c1cc(C(=O)O)cc(N2CCCC2)c1Oc1ccccc1", "cell count": 9380}, {"smiles": "CN(CCCCCCCCCCN(C)C(=O)Oc1cccc([N+](C)(C)C)c1)C(=O)Oc1cccc([N+](C)(C)C)c1", "cell count": 10800}, {"smiles": "CC(C(=O)O)c1ccc(C(=O)c2ccccc2)s1", "note": "(centres undefined)", "cell count": 10800}, {"smiles": "CN1CCCN(C(c2ccccc2)c2ccc(Cl)cc2)CC1", "note": "(centres undefined)", "cell count": 8580}, {"smiles": "O=C1CC[C@@H](C(=O)O)N1", "cell count": 9800}, {"smiles": "CCOC(=O)Nc1ccc2c(c1)N(C(=O)CCN1CCOCC1)c1ccccc1S2", "cell count": 9540}, {"smiles": "COc1ccc(-c2cc(=S)ss2)cc1", "cell count": 9880}, {"smiles": "CN1CCN(C2=Nc3ccccc3Sc3ccc(Cl)cc32)CC1", "cell count": 9490}, {"smiles": "CCCNC(C)C(=O)Nc1c(C)csc1C(=O)OC", "note": "(centres undefined)", "cell count": "9680 and 9380"}, {"smiles": "O=C(O)Cc1sc(-c2ccccc2)nc1-c1ccc(Cl)cc1", "cell count": 11300}, {"smiles": "NS(=O)(=O)c1cc2c(cc1Cl)NC(CC1CCCC1)NS2(=O)=O", "note": "(centres undefined)", "cell count": 9590}, {"smiles": "O=C(O)c1ccc[n+]([O-])c1", "cell count": 9250}, {"smiles": "CN(C)CCn1nnnc1SCC1=C(C(=O)O)N2C(=O)[C@@H](NC(=O)Cc3csc(N)n3)[C@H]2SC1", "cell count": 9520}, {"smiles": "CC(C)(C)C(=O)OCOC(=O)[C@@H]1N2C(=O)[C@@H](NC(=O)[C@H](N)c3ccccc3)[C@H]2SC1(C)C", "cell count": 10100}, {"smiles": "COCC(=O)Nc1c(I)c(C(=O)NCC(O)CO)c(I)c(C(=O)N(C)CC(O)CO)c1I", "note": "(centres undefined)", "cell count": 10100}, {"smiles": "C1CCN2C[C@@H]3C[C@@H](CN4CCCC[C@@H]34)[C@H]2C1", "cell count": 10500}, {"smiles": "Cc1c(-c2ccccc2)oc2c(C(=O)OCCN3CCCCC3)cccc2c1=O", "cell count": "8860 and 8560"}, {"smiles": "CCCCN1C[C@H](O)[C@@H](O)[C@H](O)[C@H]1CO", "cell count": 10500}, {"smiles": "NC(=O)OCC(O)COc1ccc(Cl)cc1", "note": "(centres undefined)", "cell count": 9380}, {"smiles": "CCCCc1cc2ccccc2c(OCCN(C)C)n1", "cell count": 7110}, {"smiles": "O=C1[O][Bi][O]c2ccccc21", "cell count": 13500}, {"smiles": "C[N+]1(C)CCC(=C(c2ccccc2)c2ccccc2)CC1", "cell count": "9190 and 7990"}, {"smiles": "CC(C)NC[C@@H](O)COc1ccc(CC(N)=O)cc1", "cell count": 11100}, {"smiles": "OCc1ccccn1", "cell count": 9160}, {"smiles": "CN1CCCC(CC2c3ccccc3Sc3ccccc32)C1", "note": "(centres undefined)", "cell count": 7740}]}, {"assay": "MELAS cybrid and Rieske KO viability enhancers – cell-based, MELAS cybrids, Rieske KO mouse fibroblasts, CellTiter-Glo, primary screen (AID 1508586);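 further: z relative to plate mean and SD of compound and empty wells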", "details": "MELAS cybrid survival, low glucose, CellTiter-Glo 48 h; stronger effect = higher value", "values": [{"smiles": "Cc1cc2c(OCC(CNC(C)(C)C)OC(=O)c3ccccc3)cccc2[nH]1", "note": "(centres undefined)", "z-score": "-0.871 (inactive)"}, {"smiles": "CC(CNC1CCCCC1)OC(=O)c1ccccc1", "note": "(centres undefined)", "z-score": "-0.814 (inactive)"}, {"smiles": "C[C@]12CC[C@H]3[C@@H](CCC4=CC(=O)CC[C@@]43C)[C@@H]1CC[C@@H]2C(=O)CO", "z-score": "-0.237 (inactive)"}, {"smiles": "CCc1cccc(CC)c1NC(=O)CN(CC(=O)O)CC(=O)O", "z-score": "0.304 (inactive)"}, {"smiles": "CCC(C)(CN(C)C)OC(=O)c1ccccc1", "note": "(centres undefined)", "z-score": "0.476 (inactive)"}, {"smiles": "C/C(=C(\\CCOP(=O)(O)O)SC(=O)c1ccccc1)N(C=O)Cc1cnc(C)nc1N", "z-score": "0.178 (inactive)"}, {"smiles": "CC[N+](C)(CC)CCOC(=O)C1c2ccccc2Oc2ccccc21", "z-score": "0.613 (inactive)"}, {"smiles": "CN1CCN(CCCN2c3ccccc3Sc3ccc(S(=O)(=O)N(C)C)cc32)CC1", "z-score": "0.365 (inactive)"}, {"smiles": "OC(CCCN1CCCCC1)(c1ccccc1)c1ccccc1", "z-score": "-0.227 (inactive) and -0.211 (inactive)"}, {"smiles": "NS(=O)(=O)c1cc(C(=O)O)cc(N2CCCC2)c1Oc1ccccc1", "z-score": "-0.17 (inactive)"}, {"smiles": "CN(CCCCCCCCCCN(C)C(=O)Oc1cccc([N+](C)(C)C)c1)C(=O)Oc1cccc([N+](C)(C)C)c1", "z-score": "-1.21 (inactive)"}, {"smiles": "CC(C(=O)O)c1ccc(C(=O)c2ccccc2)s1", "note": "(centres undefined)", "z-score": "-0.736 (inactive)"}, {"smiles": "CN1CCCN(C(c2ccccc2)c2ccc(Cl)cc2)CC1", "note": "(centres undefined)", "z-score": "-0.68 (inactive)"}, {"smiles": "CCOC(=O)Nc1ccc2c(c1)N(C(=O)CCN1CCOCC1)c1ccccc1S2", "z-score": "0.935 (inactive)"}, {"smiles": "COc1ccc(-c2cc(=S)ss2)cc1", "z-score": "0.776 (inactive) and 0.734 (inactive)"}, {"smiles": "CN1CCN(C2=Nc3ccccc3Sc3ccc(Cl)cc32)CC1", "z-score": "-0.876 (inactive)"}, {"smiles": "CCCNC(C)C(=O)Nc1c(C)csc1C(=O)OC", "note": "(centres undefined)", "z-score": "-0.278 (inactive) and -0.744 (inactive)"}, {"smiles": "O=C(O)Cc1sc(-c2ccccc2)nc1-c1ccc(Cl)cc1", "z-score": "-0.576 (inactive) and -0.0336 (inactive)"}, {"smiles": "NS(=O)(=O)c1cc2c(cc1Cl)NC(CC1CCCC1)NS2(=O)=O", "note": "(centres undefined)", "z-score": "0.486 (inactive)"}, {"smiles": "CN(C)CCn1nnnc1SCC1=C(C(=O)O)N2C(=O)[C@@H](NC(=O)Cc3csc(N)n3)[C@H]2SC1", "z-score": "-0.0188 (inactive)"}, {"smiles": "CC(C)(C)C(=O)OCOC(=O)[C@@H]1N2C(=O)[C@@H](NC(=O)[C@H](N)c3ccccc3)[C@H]2SC1(C)C", "z-score": "-1.1 (inactive)"}, {"smiles": "COCC(=O)Nc1c(I)c(C(=O)NCC(O)CO)c(I)c(C(=O)N(C)CC(O)CO)c1I", "note": "(centres undefined)", "z-score": "-0.386 (inactive)"}, {"smiles": "Cc1c(-c2ccccc2)oc2c(C(=O)OCCN3CCCCC3)cccc2c1=O", "z-score": "-0.232 (inactive) and 0.0828 (inactive)"}, {"smiles": "CCCCN1C[C@H](O)[C@@H](O)[C@H](O)[C@H]1CO", "z-score": "0.308 (inactive)"}, {"smiles": "NC(=O)OCC(O)COc1ccc(Cl)cc1", "note": "(centres undefined)", "z-score": "-0.968 (inactive)"}, {"smiles": "CCCCc1cc2ccccc2c(OCCN(C)C)n1", "z-score": "0.0733 (inactive)"}, {"smiles": "C[N+]1(C)CCC(=C(c2ccccc2)c2ccccc2)CC1", "z-score": "-0.294 (inactive) and -0.951 (inactive)"}, {"smiles": "CC(C)NC[C@@H](O)COc1ccc(CC(N)=O)cc1", "z-score": "0.458 (inactive)"}, {"smiles": "CN1CCCC(CC2c3ccccc3Sc3ccccc32)C1", "note": "(centres undefined)", "z-score": "-0.486 (inactive)"}]}]}
